Measured values from PubChem BioAssay AID900 (National Center for Advancing Translational Sciences (NCATS), 2007).
Several values for one entry are separate records, joined by “and”; a condition that tells them apart may be missing. Equal entries are not always repeated. Hit rate of the full screen: of about 75,000 compounds, about 20 (0.03%) were called active. Not shown: some 1% with an inconclusive outcome. Not all results are given here. A number with no mark means an inactive call. The call rests on the fitted dose curve; in most records, active means well fitted inhibition curve with a large enough effect; inconclusive means small, poorly fitted or top-dose-only effect; inactive means flat fitted curve, though single readings scatter.

What follows are compounds tested against Caspase-1 (Homo sapiens) (UniProt P29466) (assay: qHTS Assay for Allosteric/Competitive Inhibitors of Caspase-1). Conditions: Caspase-1 enzyme, Ac-WEHD-AFC fluorogenic rate; series mostly up to 57.5 µM; activity change, negative = inhibition: at the top concentration.
Excerpt: NIH Molecular Libraries Screening Centers Network [MLSCN]
NIH Chemical Genomics Center [NCGC]
PI Name: Dr. James Wells,
Dr. Enrique Perez-Paya, Dr.Janice Williams, Dr. Dennis Wolan, a person
The caspases (Cysteine Aspartyl Protease) comprise a related family of 14 dimeric proteases that are critical mediators of apoptosis (programmed cell death) and inflammation. The caspases represent an important class of drug targets for stroke, ischemia, cancer and inflammatory diseases. […] One goal of this project was to identify compounds that act as allosteric inhibitors via stabilizing the procaspase form of the enzyme. Previous work in Well's laboratory has shown that such allosteric inhibitors can be identified and these act by binding at the dimer interface of enzyme (Hardy, Lam et al., 2004).
The biochemical assay was configured using purified caspase 1 at a high enzyme concentration to promote formation of the homodimers and thus facilitate the identification of allosteric inhibitors. The overall goal was to identify reversible inhibitors with better drug-like properties than the currently available set of aspartyl-containing peptidomimetics that covalently bind the active site. Caspase 1 was assayed using the profluorescent substrate Ac-WEHD-AFC. After initiation of the assay with substrate the plates were rapidly read using an automated robotic system (Kalypsys, Inc.) to maintain consistent timing. A kinetic mode of detection was used where the initial rate was collected (estimated final product formation was ~10%). Compounds were screened as a concentration-titration series that ranged from 57 uM to 0.7 nM. Below is the protocol used for caspase 1.
NCGC Assay Protocol Summary:
Caspase 1 was prepared in buffer (50 mM HEPES pH 7.5, 50 mM KCl, 200 mM NaCl, 10 mM DTT, 0.1% CHAPS) at a concentration of 66.6 nM and 3 uL was dispensed to all wells using black solid Kalypsys 1536-well plates. 20 nL of DMSO containing compounds was added using a pin-tool (Kalypsys Inc.) to columns 5-48. Then 20 nL of DMSO solution from a control plate was added to columns 1-4. Controls were: Column 1, 16 point titration with each concentration in duplicate (1:1 dilutions in DMSO; final starting concentration was 57 uM) of the caspase 1 inhibitor Ac-WEHD-CHO (Alexis Biochemicals); Column 2, a 16 point titration with each concentration in duplicate of the free AFC fluorophore prepared in DMSO (Alexis Biochemicals), final starting was 40 uM; Column 3 neutral (DMSO only) control; Column 4: DMSO alone, to serve as a negative control (no substrate was added). Then 1 uL of 20 uM the substrate Ac-WEHD-AFC (Alexis Biochemicals) prepared in the same buffer was dispensed to all wells except columns 2 and 4 and the plates were immediately transferred (< 1 min) to the Viewlux. The plates were then exposed using 405 nm excitation/520 nm emission filters for 4 sec and read at 20 sec intervals for 3 min. Final enzyme concentration was 50 nM and the final substrate concentration was 5 uM.
Concentration-response curves were fitted to the data calculated from slope of the linear regression of fluorescent intensity versus time (the rate). The concentration-effect curves were then classified based on curve quality (r2), response magnitude and degree of measured activity. […] Inconclusive compounds had appreciable concentration-dependent effects on both the measured rate and the interpolated basal fluorescence intensity at the start of the reaction but where the basal fluorescent intensity was marginal (e.g. < 10-fold). Inconclusive compounds also encompass highly fluorescent compounds (>100-fold increases in fluorescent intensities values relative to controls) where artificial concentration-dependent decreases in the rate occurred at high compound concentrations due to fluorescent interferences.
Keywords: Caspase 1, proteases, profluorescent, MLSMR, MLSCN, NIH Roadmap, qHTS, NCGC

| Compound | activity change, negative = inhibition |
| --- | --- |
| O=C(Oc1cc(OC(=O)c2ccccc2)c2c(c1)OC(c1ccc(OC(=O)c3ccccc3)c(OC(=O)c3ccccc3)c1)[C@@H](OC(=O)c1ccccc1)C2)c1ccccc1 (stereo partly specified) | 0.115% |
| O=C(/C(=N\O)n1cncn1)c1ccc(Br)cc1Br | -2.02% |
| CCC1(C)CC(=O)NC1=O (stereo unspecified) | -1.26% |
| Cc1c(S(=O)(=O)O)oc2c1C(=O)C(=O)c1c-2ccc2c1CCCC2(C)C | 1.46% |
| Cc1ccc(Cc2nc(-c3cccc(C)c3)no2)cc1 | -1.38% |
| N#CCC(=O)NC(=O)NCC1CC1 | -0.863% |
| CCCCC/C=C/C=C/C=O | -1.41% |
| Cc1noc(C)c1CSc1nnc2ccc3ccccc3n12 | 0.876% |
| COc1ccc(/C=C/C(=O)c2ccc(OC)cc2O)cc1 | -5.59% [at 11.5 µM] |
| CCC(CCC(C)C1CCC2C3CC=C4CC(O)CC[C@@]4(C)C3CC[C@@]12C)C(C)C (stereo partly specified) | 0.733% |
| Nc1nc2nc(Cl)[nH]c2c(=O)[nH]1 | 0.386% |
| COc1ccc(N2C(=O)C3CCCN3C2c2cccc(OC)c2)cc1 (stereo unspecified) | -4.74% |
| COc1ccccc1OCCNCC(O)COc1cccc2[nH]c3ccccc3c12 (stereo unspecified) | -1.42% |
| Clc1ccc(C2[C@H]3CN(CC4CCCCC4)[C@H](c4ccccc4)C34CC2(c2cccnc2)C4)cn1 (stereo partly specified) | -0.723% |
| COC1C[C@@H](O[C@@H]2C(C)C(=O)OC(C)C(C)C(O)C(C)C(=O)[C@@]3(CO3)CC(C)C(OC3OC(C)CC(N(C)C)C3O)C2C)OC(C)[C@@H]1O (stereo partly specified) | 1.99% |
| COc1ccc(C2C(C#N)=C(N)Oc3cc(N)ccc32)cc1OC (stereo unspecified) | -19% |
| CO[C@@H]1COC(=O)[C@H](Cc2ccccc2)NC(=O)C/C=C\[C@@H](C)[C@H](OC)COC(=O)[C@@H](C)NC(=O)C/C=C\[C@H]1C | 0.468% [at 11.5 µM] and -0.511% [at 11.5 µM] |
| C=C(C)C1CC=C(CO)CC1 (stereo unspecified) | 2.78% |
| C[C@@H]1O[C@@H](OC[C@H]2O[C@@H](Oc3c(-c4cccc(O)c4O)oc4cc(O)cc(O)c4c3=O)[C@H](O)[C@@H](O)[C@@H]2O)[C@H](O)[C@H](O)[C@H]1O | -0.0137% |
| BrC1C(Br)C(Br)C(Br)C(Br)C1Br (stereo unspecified) | -2.73% |
| CC1(C)OC(C(O)(c2ccccc2)c2ccccc2)C(C(O)(c2ccccc2)c2ccccc2)O1 (stereo unspecified) | -8.99% [at 11.5 µM] |
| CCOc1ccc(Cn2nnc(C(=O)NCc3ccccc3)c2N)cc1 | 0.482% |
| CC1C(O)CC2C(C(=O)O)=CO[C@@H](O[C@H]3OC(CO)C(O)C(O)C3O)C21 (stereo partly specified) | 0.43% |

| Compound | activity change, negative = inhibition |
| --- | --- |
| Cc1cccc2c3c(ccc12)C1=C(C(=O)C3=O)C(C)CO1 (stereo unspecified) | -14.2% |
| C[C@@H]1CC[C@H]2[C@H](C)[C@H]3[C@H](C[C@H]4[C@@H]5CC=C6C[C@@H](O)CC[C@@]6(C)[C@@H]5C[C@@H](O)[C@]34C)N2C1 | -2.52% [at 11.5 µM] |
| Cn1c(SCC(=O)N2CCOCC2)nnc1-c1ccc(NC(=O)c2ccccc2F)cc1 | -3.47% |
| CC1CCCN(C(=O)c2ccc3c(c2)C(=O)N(CCC2=CCCCC2)C3=O)C1 (stereo unspecified) | -3.35% |
| CC(C)c1ccc(NC(=O)NC2CCCCC2)cc1 | -2.93% |
| Nc1nc2[nH]c(=O)c(=O)[nH]c2c(=O)[nH]1 | -0.495% |
| COC(=O)[C@@H]1C[C@H]2CC[C@H](O)C[C@H]2N1Cc1ccc(N2CCN(C)CC2)cc1 | -0.142% |
| CC1O[C@@H](Oc2c(-c3ccc(O)c(O)c3)oc3cc(O)cc(O)c3c2=O)C(O)C(O)C1O (stereo partly specified) | 1.13% |
| Cc1csc(-c2nc3ccccc3n2C)n1 | 1.13% |
| Brc1cc(Br)c(Oc2cc(Br)c(Br)cc2Br)cc1Br | -0.535% |
| O=C(O)c1ccc(Cl)c(S(=O)(=O)Nc2ccccc2Cl)c1 | 0.638% |
| CC(=O)OCC1OC(C#Cc2ccccc2Cl)C=CC1OC(C)=O (stereo unspecified) | -0.455% [at 11.5 µM] |
| C[C@@H]1/C=C\CC(=O)OC[C@H]2O[C@@H](C=C[C@@H]2O)[C@H](C)/C=C\CC(=O)OC[C@H]2O[C@H]1C=C[C@@H]2O | 0.74% [at 11.5 µM] |
| CC1CC[C@@]23CCC4(C)[C@@]5(C)CCC6C(C)(C)C(O)CC[C@@]6(C)C5C=C[C@@]4(OC2=O)C3C1C (stereo partly specified) | -0.0985% |
| CC(C)C1=CC2=CC[C@@H]3[C@](C)(CO)CCC[C@]3(C)C2CC1 (stereo partly specified) | -2.25% |
| COc1ncnc2sc3c(c12)CCCC3 | -4.32% |
| CN1CCC(CNC(=O)c2ccc(-n3c(=O)c(=O)[nH]c4ccccc43)cc2)CC1 | -3.85% |
| O=C(O)[C@@H]1[C@@H](C(=O)O)[C@]23C[C@@]2(C(=O)O)[C@]2(C(=O)O)CCC3=C3CCCC312 | -0.0959% [at 11.5 µM] |
| CN(C)Cc1c(C#N)c2ccccc2n1C | -0.283% |
| COCc1nnc(NC(=O)CS(=O)(=O)Cc2ccccc2)s1 | 1.32% |
| CC(C)=CC1C(C(=O)O)C1(C)C (stereo unspecified) | 2.02% |
| CCC1=C(OC(=O)N(CC)CC)N2C(=O)OC(=NCC3CC3)[C@]2(C)[C@H]2C1=CC[C@H]1C(=O)N(CC(=O)OC)C(=O)[C@H]12 | -1.41% |
| CN1CCc2nc(-c3ccccc3)c(-c3ccccc3)cc2C1 | -1.85% [at 11.5 µM] |
